We go through 17 molecules from PubChem BioAssay.

For assay [1], the system named is Human papillomavirus type 1a protein E7 (residues 44-93). Put plainly: small molecules binding HPV E7 44-93 – biochemical, small-molecule microarray, residues 44-93, 635 nm fluorescence, primary screen (AID 1108).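 Note: E7 fragment applied at 1 µg/mL in TBST for 1 h at 4 C; score combines spot fluorescence with its signal to noise ratio.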 As to conditions: fluorescence 635 nm, higher = more signal.
Assay [2] can be described thus: hepatitis C replication reporter changes, two-sided – Huh7 cells, luciferase reporter, HCV replication inhibitor project, primary screen (AID 1109).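 Note: huh7 hepatoma cells harbouring a luciferase neomycin HCV replicon reporter; luciferase luminescence as measure of HCV replicon replication; test concentration not given here.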 Conditions: Huh7 HCV replicon luciferase reporter, 48 h; higher = more signal.
Assay [3] deals with Left-right determination factor 2 (Homo sapiens) (UniProt O00292). Description: small molecules binding LEFTY2 protein – biochemical, small-molecule microarray, 635 nm fluorescence scan, primary screen (AID 1110). Conditions: higher = more signal.
Sequence of Left-right determination factor 2 (Homo sapiens) (O00292 whole entry, looked up): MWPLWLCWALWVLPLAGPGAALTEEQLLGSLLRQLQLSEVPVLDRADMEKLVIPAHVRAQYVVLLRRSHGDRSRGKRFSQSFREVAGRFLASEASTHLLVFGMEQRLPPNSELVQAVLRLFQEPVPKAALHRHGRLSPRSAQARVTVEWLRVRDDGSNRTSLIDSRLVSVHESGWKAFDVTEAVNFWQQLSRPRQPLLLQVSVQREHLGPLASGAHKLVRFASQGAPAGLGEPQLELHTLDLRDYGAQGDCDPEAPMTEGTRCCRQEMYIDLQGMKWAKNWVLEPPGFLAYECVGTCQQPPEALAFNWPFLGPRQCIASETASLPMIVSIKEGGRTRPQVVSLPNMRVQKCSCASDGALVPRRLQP
Assay [4] deals with Calmodulin-1 (Homo sapiens) (UniProt P0DP23). Description: small molecules binding calmodulin-1 with EGTA – biochemical, small-molecule microarray, Cy5-labelled CALM1, profiling panel (AID 1111).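 Note: labelled calmodulin applied in Tris saline Tween buffer holding calcium plus EGTA and DTT.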 As to conditions: Cy5-CALM1 binding fluorescence, higher = more signal.
For assay [5] the target is unchanged. Description: small molecules binding Ca-loaded calmodulin-1 – biochemical, small-molecule microarray, Cy5-labelled CALM1, plus calcium, artefact control for SMM control-protein annotation, profiling panel (AID 1112).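 Note: score merges spot fluorescence with signal to noise from triplicate slides.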 Conditions: Cy5-CALM1 binding fluorescence, higher = more signal.
Assay [6] can be described thus: probe aWnt5a binding to arrayed compounds – biochemical, biotinylated probe, 635/667 nm fluorescence, primary screen (AID 1113).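 Note: score merges 667 nm fluorescence intensity with signal-to-noise per printed feature.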 Conditions: small-molecule microarray, higher = more signal.
A short description of assay [7]: probe aShh binding to arrayed compounds – biochemical, biotinylated probe, 635/667 nm fluorescence, primary screen (AID 1114).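 Note: probe is biotin-labelled aShh protein from a stem cell growth factor screen; measures binding of labelled protein to compounds printed on the slide; score merges feature fluorescence at 667 nm with signal-to-noise.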 As to conditions: small-molecule microarray, higher = more signal.
Assay [8] is described as follows: probe aNog binding to arrayed compounds – biochemical, biotinylated probe, 635/667 nm fluorescence, primary screen (AID 1115).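 Note: probe is biotinylated aNog protein used at 0.15 µg/mL for 1 h at 4 C; z-score combines 667 nm fluorescence of each spot with its signal to noise.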 As to conditions: small-molecule microarray, higher = more signal.
Assay [9] addresses Torsin-1A-interacting protein 1 (Homo sapiens) (UniProt Q5JTV8). Description: compound microarray binding of lysate hLAP1 – cell lysate, small-molecule microarray, COS7 lysate, 635/667 nm fluorescence, primary screen (AID 1116). Conditions: 635 nm fluorescence, higher = more signal.
For assay [10], the target named is Alpha-bungarotoxin (Bungarus multicinctus) (UniProt P60615). Put plainly: compounds binding labelled alpha-BTX control protein – biochemical, small-molecule microarray, Alexa647 label, 635/667 nm fluorescence, artefact control for SMM control protein annotation, profiling panel (AID 1117). As to conditions: alpha-BTX-A647 binding fluorescence, higher = more signal.
Sequence of Alpha-bungarotoxin (Bungarus multicinctus) (P60615 whole entry, looked up): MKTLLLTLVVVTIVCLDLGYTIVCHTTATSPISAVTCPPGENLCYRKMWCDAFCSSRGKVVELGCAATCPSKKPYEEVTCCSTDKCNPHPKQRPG

Sequence of Torsin-1A-interacting protein 1 (Homo sapiens) (Q5JTV8 whole entry, looked up): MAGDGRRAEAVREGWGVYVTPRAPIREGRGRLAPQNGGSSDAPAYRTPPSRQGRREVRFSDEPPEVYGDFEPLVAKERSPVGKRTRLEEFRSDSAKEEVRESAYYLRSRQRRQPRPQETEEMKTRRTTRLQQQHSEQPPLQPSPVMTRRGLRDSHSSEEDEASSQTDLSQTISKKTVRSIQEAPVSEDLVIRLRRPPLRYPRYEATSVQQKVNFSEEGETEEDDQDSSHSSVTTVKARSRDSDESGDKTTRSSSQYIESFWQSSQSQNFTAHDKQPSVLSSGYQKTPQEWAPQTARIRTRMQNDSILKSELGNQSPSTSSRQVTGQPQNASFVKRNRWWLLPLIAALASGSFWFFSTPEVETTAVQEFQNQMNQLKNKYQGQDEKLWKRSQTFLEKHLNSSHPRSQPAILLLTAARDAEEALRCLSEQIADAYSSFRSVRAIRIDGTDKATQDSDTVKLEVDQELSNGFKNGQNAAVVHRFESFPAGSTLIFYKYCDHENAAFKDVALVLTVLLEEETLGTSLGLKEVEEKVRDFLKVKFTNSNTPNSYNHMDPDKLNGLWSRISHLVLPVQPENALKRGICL

With `O=C1O[C@@H](c2ccccc2)[C@@H](c2ccccc2)N2[C@@H](c3ccc(O)cc3)[C@]3(C(=O)Nc4ccc(C#CC5(O)CCCCCC5)cc43)[C@@H](C(=O)NC[C@H](O)c3ccccc3)[C@H]12`, the composite z-score was 1.39 in assay [1]; -0.817 in [3]; 0.122 in assay [4]; 0.208 in assay [5]; -0.0276 in [6]; -0.138 in [7]. Besides, the composite z-score in assay [8] was 0.0841; in assay [9], 1.15; in assay [10], 0.203. The molecule further displayed a z-score in [2] of -0.737.
Turning to `CCCC[C@@H]1C[C@H]1[C@@H](NC(=O)Cc1ccccc1)c1ccc(-c2ccccc2)cc1`, the composite z-score in assay [1] was 1.24; in [3] it was -0.319; in [4], 0.538; in assay [5] it was 0.588; in [6], -0.0276; in assay [7], 0.0098. The composite z-score in assay [8] was -0.0503; in assay [9], 0.487; in [10], 0.263. This molecule also registered a z-score in [2] of -0.783.
As to `CCCCC=C[C@@H](NC(=O)c1ccc(-c2ccccc2)cc1)c1ccccc1`, the composite z-score is 1.31 in [1]; 0.184 in assay [3]; 0.107 in [4]; 0.506 in [5]; 0.123 in [6]; 0.934 in [7]. Also, the composite z-score in assay [8] was determined as 0.964; in assay [9] it was 1.11; in assay [10], 0.401. The molecule also had a z-score in assay [2] of -2.21.
Turning to `C[N+](C)(C)CCCCCCNC(=O)[C@H]1C[C@H]2C(=O)NCC(=O)N2[C@H]1c1ccc(O)cc1`, the composite z-score in assay [1] was 1.34; in [3], 1.03; in assay [4] it was 0.14; in assay [5], -1.16; in assay [6] it was -0.0846; in assay [7], 0.21. Also, the figures for the composite z-score in assay [8], in [9] and in assay [10] were -0.507, -0.489 and 0.713, respectively. The z-score in assay [2] turned out to be 1.4.
Turning to `C=CC[C@]1(C(=O)NCCN2CCOCC2)N=C(c2ccc(OCCCO)cc2)O[C@H]1c1ccccc1CN=[N+]=[N-]`, the composite z-score in assay [1] is 0.396; in assay [3], 0.632; in [4] it was 0.21; in assay [5], -0.528; in assay [6] it was 0.0023; in [7], -0.203. Moreover, the values for the composite z-score in assay [8], in [9] and in assay [10] were -0.193, 0.554 and -0.0452, respectively. Further, the z-score in assay [2] was -1.59.
Turning to `O=C(NCCCCCNC(=O)/C(Cc1ccccc1)=N/O)OCc1ccccc1`, the composite z-score in assay [1] was -0.0938; in [3] it was 0.629; in [4] it was -0.503; in [5] it was -0.592; in assay [6] it was -0.0445; in assay [7], -0.426. The composite z-score in assay [8] was -0.633; in assay [9], 0.154; in [10], 0.269. Moreover, in assay [2], the z-score is -1.24.
As for `O=C(CS)NCCCCCCNC(=O)[C@H]1C[C@H]2C(=O)N[C@@H](Cc3ccccc3)C(=O)N2[C@H]1c1ccc(O)cc1`, the composite z-score is 1.39 in [1]; 0.656 in assay [3]; -0.123 in assay [4]; -0.426 in assay [5]; -0.1 in assay [6]; -0.339 in [7]. Besides, the composite z-score in [8] is -0.493; in assay [9] it was 0.0397; in assay [10] it was 0.329. This molecule registered a z-score in assay [2] of -0.53.
In the case of `C=C(COC)/C(=C/C[C@H](OC(C)=O)c1ccc(OCCO)cc1)c1cc(C(=O)OC)ccc1OC`, the composite z-score is 0.697 in assay [1]; 0.695 in [3]; -0.24 in assay [4]; -0.845 in assay [5]; -0.0792 in assay [6]; -0.169 in assay [7]. For the same molecule, the composite z-score came to 0.449 in [8], 2.13 in assay [9] and 0.0079 in [10]. The same molecule came in with a z-score in [2] of -1.13.
With `CN1C(=O)C2C=CC(C(O)c3cccc(O)c3)N(Nc3ccccc3)C2C1=O` (stereo not given), the composite z-score in [1] is -0.286; in assay [3] it was 0.13; in assay [4], -0.185; in assay [5], -0.09; in [6], 0.0597; in assay [7], 1.72. Moreover, the composite z-score in assay [8] was 0.582; in assay [9], 0.203; in assay [10], 0.041. The molecule further showed a z-score in [2] of 0.359.
Turning to `CCOC(=O)C1=CC[C@@H](c2cccc(Cl)c2)N(S(=O)(=O)c2ccc(C)cc2)C1`, the composite z-score in [1] was 0.412; in assay [3], -0.326; in assay [4], 1.06; in [5] it was 0.573; in assay [6], -0.232; in assay [7] it was -0.0035. Moreover, the composite z-score in assay [8] is 0.424; in [9] it was 2.68; in assay [10], 0.703. Further, the z-score in [2] was -1.76.
Take `CCOc1cc(C(O)C2C=CC3C(=O)N(c4ccccc4)C(=O)C3N2Nc2ccc(C#N)cc2)ccc1O` (stereo not given): the composite z-score in assay [1] was 0.0289; in [3], -0.0669; in assay [4], 1.81; in assay [5] it was 0.0646; in [6], -0.261; in assay [7], -0.315. The composite z-score in assay [8] came to 0.0582; in assay [9] it was 0.562; in [10], 1.28. Also, the z-score in assay [2] is -0.131.
As for `CC1=C[C@@]2(CO)C(=O)[C@]3(CO3)[C@@H]1[C@H]1[C@]2(C)C=C(CO)C(=O)[C@]12CO2`, the composite z-score in assay [1] is 0.122; in assay [3], 0.351; in assay [4], -0.163; in assay [5] it was -0.0609; in assay [6], -0.0799; in assay [7], -0.123. Moreover, the composite z-score in assay [8] was -0.488; in assay [9], -0.312; in [10], 0.242. In assay [2], this molecule returned a z-score of -1.61.
`COC(=O)Cn1c(C(=O)N(C)C)cc2c1C[C@H]1CN(C(=O)c3ccccc3)[C@@](Cc3ccc(F)cc3)(C(=O)OC)[C@@H]21`: the composite z-score was 0.389 in assay [1]; 0.484 in assay [3]; 0.642 in assay [4]; 0.496 in [5]; 0.328 in assay [6]; 0.235 in [7]. In addition, the composite z-score was found to be 0.715 in [8], 0.768 in assay [9] and 0.368 in assay [10]. The z-score in assay [2] was found to be 0.387.
`COC(=O)[C@H](Cc1ccccc1)N1CC(/C=C/C2CC2)=C[C@H]1[C@H](O)Cc1ccccc1`: the composite z-score in [1] was 0.484; in assay [3], 0.396; in assay [4], 0.405; in assay [5] it was -0.647; in [6], -0.0944; in assay [7], -0.0693. Moreover, the results for the composite z-score in [8], in [9] and in assay [10] were 0.287, 0.425 and 1.2, respectively. Also, the z-score in assay [2] was -4.03.
As for `O=C1OCCC/C=C\[C@H]2OC34C=CCN(CCN5CCOCC5)C(=O)[C@H]3N(CCCCCCO)C(=O)[C@@H]4C12` (stereo not given in full), the composite z-score in assay [1] was -0.776; in assay [3], -0.311; in [4], -0.523; in [5], -0.909; in assay [6], -0.18; in assay [7], -0.0553. In addition, the composite z-score in [8] is -0.103; in [9], 1.52; in assay [10] it was -0.162. The z-score in [2] was 0.857.
For `[N-]=[N+]=NCc1ccccc1C[C@]1(C(N)=O)N=C(c2ccc(OCCCO)cc2)O[C@H]1c1ccccc1`, the composite z-score in [1] was 1.45; in assay [3], -1.1; in assay [4], 0.637; in assay [5], 0.784; in assay [6] it was 0.0003; in assay [7] it was 0.14. Besides, the composite z-score came to 0.581 in assay [8], 2.27 in assay [9] and 0.623 in assay [10]. This molecule yielded a z-score in [2] of -2.07.
In the case of `O=C1O[C@@H](c2ccccc2)[C@@H](c2ccccc2)N2[C@@H](c3ccc(OCCO)cc3)[C@]3(C(=O)Nc4ccccc43)[C@@H](C(=O)O)[C@H]12`, the composite z-score in assay [1] is 0.908; in assay [3] it was -0.318; in assay [4], -0.0663; in assay [5] it was 0.883; in assay [6], 0.779; in assay [7], 0.297. Also, the composite z-score in assay [8] is 2.26; in [9], -0.308; in assay [10] it was 0.323. The same molecule yielded a z-score in assay [2] of -1.47.
